This is an account of results in PubChem BioAssay (NCI).

The panel holds about 83,000 compounds, 20% with a hit somewhere; the sample as a whole holds those more often.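 96-well plates, one dose, 48 hours. Percent growth reported; active if below 10.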 Values without a mark were called inactive. Activity calls are given as the source filed them.

Test in all cases: NCI-60 one-dose screen, 48 h (100 = growth as untreated, 0 = no growth, -100 = all killed)
Common to all, as to conditions: 10 µM unless noted

The subject of test [1] is NCI-H226 lung.
Test [2] concerns NCI-H322M lung.
The test system of test [3] is HOP-62 NSCLC.
In test [4] the test system is NCI-H460 lung.
For test [5], the system named is HOP-92 NSCLC.
The test system of test [6] is NCI-H522 lung.
In test [7] the test system is A549/ATCC NSCLC.
For test [8], the system named is 786-0 renal.
Test [9] has as its system COLO 205 colon.
Test [10] has as its system DU-145 prostate.
Test [11] has as its system K-562 leukemia.
Test [12] concerns MALME-3M melanoma.
For test [13], the system named is MDA-MB-231 breast.
Test [14] has as its system SF-268 CNS.
Test [15] has as its system SF-295 CNS.
The test system of test [16] is SF-539 CNS.
For test [17], the system named is UACC-257 melanoma.
Test [18] has as its system RXF 393 renal.
The test system of test [19] is M14 melanoma.

On to `COc1ccc(OC)c(/C=C2\COc3ccc(O)c(O)c3C2=O)c1`, for which the growth is 85.2% in test [1]; 54.3% in test [2]; 30.2% in test [3]; 4.53% (active) in test [4]; 56.7% in [5]; -33.4% (active) in test [6]. The growth is 48.1% in test [7]; 22.4% in test [8]; 95.3% in test [9]; 3.87% (active) in test [10]; 5.87% (active) in test [11]; -5.32% (active) in test [12]. The growth in test [13] is 9.33% (active); in [14] it was 15.9%; in [15] it was 78.4%; in test [16], -23.1% (active); in test [17], 49.4%.

Consider `N#Cc1c(NC(=O)c2ccc(Br)cc2)sc2c1CCCC2`, for which the growth in test [1] was 44.2%; in [2], 52.1%; in [3], 46.4%; in test [4] it was 14.3%; in test [5], 81.5%; in test [6], 22.6%. The growth in test [7] was 53.6%; in test [8], 46.1%; in test [10], 33.3%; in [11], 15.9%; in test [12] it was 49.2%; in test [13] it was 44.9%. Further, the growth in [18] was 13.7%; in [14], 61.7%; in test [15] it was 21.7%; in [16] it was 10.5%; in [17], 66.1%; in test [19], 17.3%.

Consider `COC(=O)c1ccc2oc(NC(=O)c3ccc(N4CCOCC4)c([N+](=O)[O-])c3)nc2c1`, for which the growth in test [1] was 90.5%; in test [2], 92.6%; in test [3], 82.3%; in test [4] it was 105%; in test [5] it was 84.9%; in test [6], 91%. The growth in [7] is 98.7%; in test [8] it was 108%; in test [10] it was 102%; in test [11] it was 84.6%; in test [12] it was 90.5%; in test [13] it was 100%. Further, the growth is 119% in test [18]; 97.4% in test [14]; 97.7% in test [15]; 89.6% in [16]; 97.9% in test [17]; 98.8% in [19].

Consider `COc1cc2cc(Oc3ccc(NC(=O)Nc4cc(C(F)(F)F)cc(C(F)(F)F)c4)cc3)c(C)nc2cc1OCCN1CCCCC1`, for which the growth in test [1] was 22.1%; in test [2], -87.1% (active); in test [3], -50% (active); in test [4], -78% (active); in test [5], 42.2%; in test [6] it was -53% (active). Besides, the growth was -64.9% (active) in [7]; -83.6% (active) in test [8]; -95% (active) in test [10]; -49.3% (active) in test [11]; -86.2% (active) in [12]; -97.3% (active) in [13]. The growth in test [18] is 31.8%; in [14], -49.3% (active); in [15] it was -81.8% (active); in [16] it was -94% (active); in test [17], -47.4% (active); in test [19] it was -79.6% (active).

Turning to `CSc1nc(N)c(CNC(C)c2ccccc2)c(=O)n1C` (configuration not stated), the growth in test [1] was 91.4%; in test [2] it was 169%; in [3], 95%; in test [4], 105%; in test [5] it was 89%; in test [6], 94.3%. Also, the growth in test [7] was 97.7%; in test [8], 90.2%; in [10] it was 118%; in [11], 96.2%; in test [13], 114%; in test [18] it was 98.9%. For the same compound, the growth in test [14] is 106%; in test [15] it was 117%; in test [16], 94.9%; in test [17], 90.2%; in [19], 97.5%.

With `O=C(CCl)N1c2cccc3cccc(c23)N(C(=O)CCl)C1c1cn(-c2ccccc2)nc1-c1cccc([N+](=O)[O-])c1`, the growth is 98.8% in test [1]; 104% in [2]; 94.5% in [3]; 103% in [4]; 117% in test [5]; 77.1% in [6]. In addition, the growth in test [7] was 107%; in test [8] it was 95.5%; in [10] it was 98%; in test [11], 33.3%; in test [12] it was 108%; in test [13], 85.7%. For the same compound, the growth in [18] is 99.9%; in [14] it was 99.4%; in test [15], 103%; in test [16], 96.5%; in test [17], 103%; in test [19], 84.8%.

Consider `CCn1c(Sc2nnc(NC(=O)CSC(=S)N3CCCCC3)s2)nc2c1c(=O)n(C)c(=O)n2C`, for which the growth in [1] was 86.6%; in test [2], 101%; in test [3], 87.1%; in [4], 101%; in test [5], 81.1%; in test [6] it was 38.1%. Besides, the growth in test [7] was 78.1%; in test [8], 92.4%; in [10] it was 98%; in test [11], 43.6%; in test [12] it was 71.5%; in test [13] it was 103%. The growth in [18] is 86.2%; in [14] it was 96%; in test [15], 83.9%; in [16], 97.7%; in [17], 94.4%; in test [19] it was 67.9%.

Consider `CN1CCC(=C2c3ccccc3C=Cc3ccccc32)CC1`, for which the growth in test [1] is 96%; in test [2] it was 104%; in test [3], 83.4%; in test [4], 93.3%; in [5], 67%; in test [6], 39%. The growth in test [7] was 91.1%; in test [8], 67.5%; in test [12], 105%; in [13] it was 8.64% (active); in [18], 51.6%; in test [14] it was 79.8%. Moreover, the growth in test [15] is 88.1%; in [16] it was 87.4%; in test [17], 81.7%; in [19], 91.7%.

For `COc1ccc(/C(C)=C(\c2ccc(Cl)cc2)c2ccc(OCCN3CCCCCC3)cc2)cc1F`, the growth in test [1] is 71%; in test [2], 83.3%; in test [3], 36.3%; in test [4] it was 8.63% (active); in test [5], 73.3%; in test [6], 65.9%. The growth in [7] is 55%; in test [8], 4.15% (active); in test [9], 22.3%; in test [10], 67.5%; in test [11], 1.96% (active); in test [12], -3.61% (active). Also, the growth in test [13] was 55.1%; in [14], 68.3%; in test [15], -7.79% (active); in test [16], 24.5%; in [17], 39%.
